According to PubChem BioAssay AID1159580 (chemical genetic matrix, 2015):
The campaign covered roughly 5,500 compounds. About 2,000 (36%) were called active. Roughly 18% stayed inconclusive and do not appear here. No stated cut-off is given here; in the data, active means normalized growth mostly below about 0.91 (no sharp cut-off); inconclusive means no clear call, values can overlap the other calls; inactive means mostly above about 0.92. The list shows a part of the results.

Assay: chemical genetic growth profiling, strain panel (AID 1159580);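 further: tested at 20 µM; growth read once vehicle control cultures reached saturation at 30 °C; 1 = growth at the plate median or of vehicle wells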
Conditions: S. cerevisiae deletion strains, growth OD

Measured: normalized growth

NC(N)=NOCC[C@H](N)C(=O)O
inactive: locus YAL013W, strain DEP1, stronger effect = lower value 0.991 | locus YAL021C, strain ccr4, stronger effect = lower value 1.01 | locus YAL026C, strain drs2, stronger effect = lower value 1.01 | locus YAL030W, strain snc1, stronger effect = lower value 1 | locus YBL061C, strain skt5, stronger effect = lower value 1.02 | locus YBR009C, strain hhf1, stronger effect = lower value 1.01 | locus YBR021W, strain FUR4, stronger effect = lower value 1 | locus YBR023C, strain chs3, stronger effect = lower value 1.02 | locus YBR171W, strain sec66, stronger effect = lower value 1.02 | locus YBR229C, strain ROT2, stronger effect = lower value 0.993 | locus YBR231C, strain swc5, stronger effect = lower value 1.02 | locus YBR279W, strain paf1, stronger effect = lower value 1.01 | locus YCL011C, strain gbp2, stronger effect = lower value 1.03 | locus YCL016C, strain dcc1, stronger effect = lower value 1.01 | locus YCL029C, strain bik1, stronger effect = lower value 0.983 | locus YCL061C, strain MRC1, stronger effect = lower value 1.01 | locus YCL069W, strain vba3, stronger effect = lower value 1.01 | locus YCR088W, strain abp1, stronger effect = lower value 1.01 | locus YDL005C, strain med2, stronger effect = lower value 1.01 | locus YDL035C, strain GPR1, stronger effect = lower value 0.985 | locus YDL040C, strain nat1, stronger effect = lower value 1.01 | locus YDL074C, strain BRE1, stronger effect = lower value 1.02 | locus YDL101C, strain DUN1, stronger effect = lower value 0.99 | locus YDL134C, strain PPH21, stronger effect = lower value 0.999 | locus YDL185W, strain tfp1, stronger effect = lower value 0.975 | locus YDL192W, strain arf1, stronger effect = lower value 0.983 | locus YDR001C, strain nth1, stronger effect = lower value 1.01 | locus YDR069C, strain doa4, stronger effect = lower value 1.02 | locus YDR101C, strain arx1, stronger effect = lower value 1.01 | locus YDR137W, strain rgp1, stronger effect = lower value 1.01 | locus YDR150W, strain NUM1, stronger effect = lower value 0.984 | locus YDR159W, strain sac3, stronger effect = lower value 1.01 | locus YDR162C, strain NBP2, stronger effect = lower value 1.02 | locus YDR195W, strain ref2 0.996 | locus YDR297W, strain sur2, stronger effect = lower value 1.01 | locus YDR318W, strain mcm21, stronger effect = lower value 0.983 | locus YDR334W, strain swr1, stronger effect = lower value 1.02 | locus YDR335W, strain msn5, stronger effect = lower value 1.01 | locus YDR388W, stronger effect = lower value 0.999 | locus YDR392W, strain spt3, stronger effect = lower value 1.01 | locus YDR502C, strain sam2, stronger effect = lower value 0.995 | locus YEL003W, strain gim4, stronger effect = lower value 1.02 | locus YEL037C, strain rad23, stronger effect = lower value 1.01 | locus YEL061C, strain CIN8 (second series), stronger effect = lower value 1.02 | locus YEL061C, strain CIN8, stronger effect = lower value 0.992 | locus YER015W, strain faa2, stronger effect = lower value 1.01 | locus YER016W, strain bim1, stronger effect = lower value 1.01 | locus YER110C, stronger effect = lower value 0.984 | locus YER111C, strain swi4, stronger effect = lower value 1.01 | locus YER155C, strain BEM2 (second series), stronger effect = lower value 1.01 | locus YER155C, strain BEM2, stronger effect = lower value 0.978 | locus YER167W, strain BCK2, stronger effect = lower value 0.978 | locus YFR010W, strain ubp6, stronger effect = lower value 1.01 | locus YGL078C, strain dbp3, stronger effect = lower value 0.994 | locus YGL086W, strain mad1, stronger effect = lower value 0.978 | locus YGL167C, strain pmr1, stronger effect = lower value 1.01 | locus YGL173C, strain kem1, stronger effect = lower value 1 | locus YGL227W, strain vid30, stronger effect = lower value 1.02 | locus YGL240W, strain doc1, stronger effect = lower value 1.02 | locus YGL248W, strain PDE1, stronger effect = lower value 0.994 | locus YGL253W, strain hxk2, stronger effect = lower value 1.01 | locus YGR078C, strain PAC10, stronger effect = lower value 1.04 | locus YGR135W, strain pre9, stronger effect = lower value 1.03 | locus YGR229C, strain SMI1, stronger effect = lower value 1.02 | locus YGR252W, strain gcn5, stronger effect = lower value 1.01 | locus YHR013C, strain ard1, stronger effect = lower value 1.04 | locus YHR027C, strain rpn1, stronger effect = lower value 1 | locus YHR030C, strain SLT2, stronger effect = lower value 0.978 | locus YHR079C, strain IRE1 (second series), stronger effect = lower value 0.985 | locus YHR094C, strain hxt1, stronger effect = lower value 0.988 | locus YHR129C, strain ARP1, stronger effect = lower value 0.991 | locus YHR142W, strain chs7, stronger effect = lower value 1.03 | locus YHR200W, strain rpn10, stronger effect = lower value 0.986 | locus YIL066C, strain RNR3, stronger effect = lower value 0.979 | locus YIL073C, strain SPO22, stronger effect = lower value 0.915 | locus YIL125W, strain kgd1, stronger effect = lower value 0.992 | locus YIR030C, strain dcg1, stronger effect = lower value 0.98 | locus YJL092W, strain hpr5, stronger effect = lower value 1.01 | locus YJL095W, strain BCK1 (second series), stronger effect = lower value 1.02 | locus YJL095W, strain BCK1, stronger effect = lower value 1.04 | locus YJL115W, strain asf1, stronger effect = lower value 1.01 | locus YJL129C, strain trk1, stronger effect = lower value 1.03 | locus YJL134W, strain LCB3, stronger effect = lower value 0.987 | locus YJL154C, strain vps35, stronger effect = lower value 1.01 | locus YJL164C, strain tpk1, stronger effect = lower value 1.01 | locus YJL166W, strain qcr8, stronger effect = lower value 1.02 | locus YJL168C, strain set2, stronger effect = lower value 0.988 | locus YJL187C, strain SWE1 (second series), stronger effect = lower value 1.01
